Assay results taken from PubChem BioAssay (NCI).
Compounds without any hit were thinned out: in the full panel of roughly 83,000, 20% have a hit.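 Method: cells in 96-well plates; compound added at one concentration; 48 h incubation; percent growth measured; values under 10 scored active.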

What was measured:
Assay in all cases: NCI-60 one-dose screen, 48 h (100 = growth as untreated, 0 = no growth, -100 = all killed)
Details in all cases: 10 µM unless noted
SK-MEL-2 melanoma = tested on: SK-MEL-2 melanoma
EKVX NSCLC = tested on: EKVX NSCLC
SN12C renal = tested on: SN12C renal
UO-31 renal = tested on: UO-31 renal
TK-10 renal = tested on: TK-10 renal
ACHN renal = tested on: ACHN renal
CAKI-1 renal = tested on: CAKI-1 renal
A498 renal = tested on: A498 renal
CCRF-CEM leukemia = tested on: CCRF-CEM leukemia
SR leukemia = tested on: SR leukemia
RPMI-8226 leukemia = tested on: RPMI-8226 leukemia
OVCAR-8 ovarian = tested on: OVCAR-8 ovarian
OVCAR-5 ovarian = tested on: OVCAR-5 ovarian
SK-OV-3 ovarian = tested on: SK-OV-3 ovarian
IGROV1 ovarian = tested on: IGROV1 ovarian
OVCAR-3 ovarian = tested on: OVCAR-3 ovarian
HS 578T breast = tested on: HS 578T breast
OVCAR-4 ovarian = tested on: OVCAR-4 ovarian
MOLT-4 leukemia = tested on: MOLT-4 leukemia
NCI/ADR-RES ovarian = tested on: NCI/ADR-RES ovarian

Measured: growth

CN(C)c1nc(-c2cccs2)n2nc(-c3ccco3)cc2n1
inactive: SK-MEL-2 melanoma 92.9% | EKVX NSCLC 80.1% | SN12C renal 92% | UO-31 renal 57.9% | TK-10 renal 103% | ACHN renal 96.9% | CAKI-1 renal 85.5% | A498 renal 74.1% | CCRF-CEM leukemia 93.9% | SR leukemia 74.1% | RPMI-8226 leukemia 73.2% | OVCAR-8 ovarian 96% | OVCAR-5 ovarian 99.4% | SK-OV-3 ovarian 90.2% | IGROV1 ovarian 81.1% | OVCAR-3 ovarian 101% | HS 578T breast 99.2%

c1coc(CNc2c3ccccc3nc3ccccc23)c1
inactive: SK-MEL-2 melanoma 101% | EKVX NSCLC 62.1% | SN12C renal 53.5% | UO-31 renal 39.5% | TK-10 renal 88.4% | ACHN renal 26.2% | CAKI-1 renal 41% | A498 renal 20.1% | CCRF-CEM leukemia 57.2% | SR leukemia 34% | RPMI-8226 leukemia 56.6% | OVCAR-8 ovarian 47.5% | OVCAR-5 ovarian 76.4% | OVCAR-4 ovarian 56.2% | SK-OV-3 ovarian 70.9% | OVCAR-3 ovarian 96.9% | HS 578T breast 84%

O=C(O)C(CCc1ccccc1)NCc1ccccc1 (configuration not stated)
inactive: SK-MEL-2 melanoma 94.9% | EKVX NSCLC 102% | SN12C renal 93% | UO-31 renal 77.8% | TK-10 renal 91% | ACHN renal 95.8% | CAKI-1 renal 100% | A498 renal 86.2% | MOLT-4 leukemia 108% | SR leukemia 106% | OVCAR-8 ovarian 106% | OVCAR-5 ovarian 93.5% | OVCAR-4 ovarian 78.5% | SK-OV-3 ovarian 98.5% | OVCAR-3 ovarian 100% | HS 578T breast 99.4% | NCI/ADR-RES ovarian 93.7%

O=C1/C=C/[C@@H](O)[C@@H]2C[C@@H](O)C[C@H]2/C=C/CCC[C@H]([C@@H](O)CO)O1
inactive: SK-MEL-2 melanoma 98.4% | EKVX NSCLC 96.6% | SN12C renal 102% | UO-31 renal 68.3% | TK-10 renal 121% | ACHN renal 109% | CAKI-1 renal 97.6% | A498 renal 64% | CCRF-CEM leukemia 101% | RPMI-8226 leukemia 112% | OVCAR-8 ovarian 82% | OVCAR-5 ovarian 98.5% | OVCAR-4 ovarian 72.8% | SK-OV-3 ovarian 91.6% | IGROV1 ovarian 98.5% | OVCAR-3 ovarian 86.7% | HS 578T breast 53.5% | NCI/ADR-RES ovarian 90.1%

COc1cc(Cl)cc(-c2nn(C(=O)NCCN3CCOCC3)cc2-c2ccncc2)c1
inactive: SK-MEL-2 melanoma 78.3% | EKVX NSCLC 93.4% | SN12C renal 75.3% | UO-31 renal 56.9% | TK-10 renal 78% | ACHN renal 65.6% | CAKI-1 renal 73.3% | A498 renal 65.7% | MOLT-4 leukemia 74.2% | SR leukemia 29.8% | OVCAR-8 ovarian 72.9% | OVCAR-5 ovarian 99.5% | OVCAR-4 ovarian 102% | SK-OV-3 ovarian 48.7% | IGROV1 ovarian 61.5% | OVCAR-3 ovarian 20.3% | HS 578T breast 97% | NCI/ADR-RES ovarian 60.9%
